Results: ChEMBL document CHEMBL3988442, “University of Dundee, Small-Polar-MMV Screening Library” (2021)
In all, about 48,000 compounds went through this assay and about 13,000 (27%) showed an effect of 50% or more. The list shows a part of the results.

System: Wolbachia pipientis
Test: Anti-Wolbachia Cell-Based Screen
Format: functional
Parameters: scale not given: in the data most compounds retested in dose-response had high values
Details: 5 µM

Structure (SMILES) | Percent Effect [%]
Cc1cc(C)c(C(=O)N[C@H](C(N)=O)c2ccccc2)c(=O)[nH]1 | 4.18
CCCN(C(=O)c1cnccn1)c1nc2c(s1)CCc1c-2cnn1C | 84.76
Fc1cccc(Oc2ccc(CNCC3CNc4ccnn4C3)cn2)c1 (centres undefined) | 5.815
CC(C)C(=O)N1CCN(Cc2ccccn2)CC2(CC(=O)N(C)C2)C1.O=C(O)C(F)(F)F.O=C(O)C(F)(F)F (centres undefined) | 98.24
Cc1nn(C)c(C)c1CN1CCCC(c2ccc(C(=O)O)cc2)C1 (centres undefined) | 16.04
CN1CCN(CCn2cnc3c(F)cccc3c2=O)CC1 | 0.6334
Cc1nnc(CN(C)CC2CCCN2c2cccnn2)o1 (centres undefined) | -3.082
CC1=C(C(=O)N2CCOC(Cc3cccc(C(F)(F)F)c3)C2)OCCO1 (centres undefined) | -4.78
Cc1cc(CNc2ccc3nc(C4CC4)sc3c2)no1 | -18.62
CCc1ccc2c(c1)C(CCNC(=O)Cc1ccc(F)cc1)C(=O)N2 (centres undefined) | 3.277
Cc1cc(C(F)(F)F)nc(CCNC(C)Cn2cncn2)n1 (centres undefined) | 108.9
Cc1ccc(S(N)(=O)=O)cc1C(=O)NCC1Cc2ccccc2O1 (centres undefined) | 20.46
Cc1cccc(Nc2ccc(C3CCN(Cc4ncc[nH]4)CC3)nc2)n1 | 108.6
CN(Cc1ccco1)C[C@H]1OC[C@@H]2CCN(Cc3ccsc3)C[C@@H]21.O=C(O)C(F)(F)F.O=C(O)C(F)(F)F | -7.864
COc1cccc(-c2n[nH]cc2C(=O)NC(C)c2nc(C(C)C)no2)c1 (centres undefined) | -2.83
CC(C1CCN(Cc2cnc(-c3cccs3)nc2)CC1)N(C)C (centres undefined) | 1.758
CCN(CC)C(=O)c1ccc(-c2ccsc2)nc1C | 7.441
COCC(=O)N1CCC2(CC1)COCCN2CCN(C)C.O=C(O)C(F)(F)F.O=C(O)C(F)(F)F | -13.01
NC(=O)C1CCCN(C(=O)c2cnc3c(cnn3C3CCCC3)c2)C1 (centres undefined) | -9.879
CC(NS(C)(=O)=O)C(=O)Nc1ccc2oc(C3CC3)nc2c1 (centres undefined) | -12.46
COCc1ccc(C(=O)N2CC[C@@](O)(COC)C(C)(C)C2)o1 | 3.183
Cl.Cl.OC(CN1CCN(Cc2cc(F)cc(F)c2)CC1)C1CC1 (centres undefined) | -3.47

Structure (SMILES) | Percent Effect [%]
CC(=O)NCc1noc2c1CN(Cc1cccs1)CC2 | -5.877
c1ccc(-c2nnc3ccc(N4CCC5(CCOC5)C4)nn23)cc1 (centres undefined) | -13.9
CC(C)(C)n1ncc(NCC(O)c2ccccc2C(F)(F)F)c(Cl)c1=O (centres undefined) | 100.7
COCC1CN(Cc2sccc2C)Cc2nnn(CC3CC3)c21.O=C(O)C(F)(F)F (centres undefined) | 8.391
c1cnnc(N2CCCC2CNCc2nnc(C3CC3)o2)c1 (centres undefined) | -1.218
O=C(CCn1ncc2ccccc21)N1CCCC(Cc2cccnc2)C1 (centres undefined) | 101.6
CCOc1nc2cnccc2n(CC(=O)NCc2ccc(C)cc2)c1=O | 143.1
CCCC(=O)N1CCCC(c2cc3cccnc3c(O)n2)C1 (centres undefined) | 167
Cc1ccc(-c2c(C(=O)NC3CCN(C)CC3)csc2C)cc1 | 4.532
COCC(=O)Nc1ccc(-c2noc([C@@H]3CCCN3C)n2)cn1 | -1.727
O=C(NCCc1ccccc1)N1C[C@H]2C[C@H](C(=O)N3CCCC3)[C@@H](C1)O2 | -4.163
O=C(O)C(F)(F)F.O=C(c1ccccn1)N1CCn2cnc(COCC3CC3)c2C1 | 22.66
CN1C(=O)CCC12CCCN(C(=O)c1ccoc1)C2 (centres undefined) | 1.769
CN1CCN(Cc2cnc3n2CCN(C(=O)c2ccoc2)C3)CC1 | 1.07
CC(C)n1nc(CN(C)C)c2c1CN(CC1CC1)CC2.O=C(O)C(F)(F)F.O=C(O)C(F)(F)F | -1.133
c1coc(CN2CCC3(CC2)CC(N2CCCC2)CO3)c1 (centres undefined) | -47.38
N#Cc1c(F)cccc1NCCCOCC1CCOCC1 | -8.528
CC(C)CNc1nccc(-c2cnc3sc(Cl)cn3c2=O)n1 | 98.56
Cn1cc(CN(C(=O)c2ccc(O)c(Cl)c2)C2CC2)cn1 | 100.3
Cc1cnn(CC2CCCCN2C(=O)c2ccc3c(c2)COC3)c1 (centres undefined) | 117.5
CS(=O)(=O)NC1CCN(Cc2ccc(OCc3ccccn3)cc2)CC1 | -10.21
CC(C)SCc1cccc(NC(=O)NC(C)c2nc[nH]n2)c1 (centres undefined) | -14.93

Structure (SMILES) | Percent Effect [%]
CN(Cc1ccco1)C(=O)CN1CCCC(Cn2cncn2)C1 (centres undefined) | 5.962
CN(C(=O)CCc1ccncc1)C1CCCN(CCc2ccccc2)C1 (centres undefined) | -4.229
CCOC(=O)CC1CCCCN1C(=O)c1cc(=O)[nH]c(=O)[nH]1 (centres undefined) | 3.722
Cc1nc(N2CCCC2)nc2c1CCN(Cc1nccn1C)CC2.O=C(O)C(F)(F)F | 105.6
Cc1ccc2nc3n(c2c1)[C@@H](CNC(=O)c1ccncc1)COC3 | -11.4
CCN1CCN2CCCN(S(=O)(=O)c3ccc(S(C)(=O)=O)cc3)C2C1=O (centres undefined) | 10.86
Cc1noc(Cl)c1CCC(=O)N1CCN(c2ncccn2)CC1 | 8.959
CN(C)C(CNc1c(NCc2ccco2)c(=O)c1=O)c1ccccc1 (centres undefined) | 131.6
CCCn1[nH]cc/c1=N\C(=O)CN1CCc2c(nc(C(C)C)n2C)C1 | -3.864
CN1[C@H](Cn2cncn2)C[C@@H]2CN(Cc3cccc(C#N)c3)CC[C@@H]21.O=C(O)C(F)(F)F.O=C(O)C(F)(F)F | 3.665
CN(Cc1ccsc1)C(=O)c1cc2c([nH]c1=O)CCCC2=O | 2.933
COc1ccccc1N(C)S(=O)(=O)c1cc(C(=O)O)cs1 | 22.41
O=C(NCCc1ccccn1)N1CCSC2(CCCCC2)C1 | 2.458
CNc1ccnc(N2CCC(c3nnc(CN4CCCC4)n3C)CC2)n1 | 5.752
CCC(C)NC(=O)c1ccccc1-n1cnnn1 (centres undefined) | -7.012
Cc1cc(CCC(=O)NCc2ncc[nH]2)ccc1Br | 105.6
Cc1ccc(CNCC2CCc3nnc(C(C)C)n3C2)s1 (centres undefined) | -11.01
CCN1C(=O)[C@H]2CN(CC(C)C)C[C@H]2C12CCN(C(=O)NC(C)C)CC2.O=C(O)C(F)(F)F | -7.35
Cc1ncsc1CN1CC[C@H](O)[C@@H](n2cnc3c(N)ncnc32)CC1 | 93.47
CCN(CC)CCNc1c(-c2ccccc2)c(=O)c1=O | 104.3
